Laboratory results from PubChem BioAssay (NCI).
Several values for one entry are separate records, joined by “and”; a condition that tells them apart may be missing. Equal values may be shown once. This is part of a sample that, as a whole, favours compounds with a hit. Of some 79,000 tested, about 15% had one in any assay. Activity calls are given as the source filed them. Rule as the data show it: active = growth inhibition above about 70%; inactive = the rest.

Assays:
[1] = NCI Yeast Anticancer Drug Screen. Data for the rad50 strain (AID 155);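 also: 0% = growth of vehicle-only cultures of the same strain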; conditions: S. cerevisiae rad50 strain growth inhibition, stronger effect = higher value; at 50.0 µM unless noted
Summary of the method: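 Growth of the mutant yeast was measured after compound exposure and referenced to vehicle-treated cultures.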

[2] = NCI Yeast Anticancer Drug Screen. Data for the mec2-1 strain (AID 157); conditions: S. cerevisiae mec2-1 strain, stronger effect = higher value; at 50.0 µM unless noted
Summary of the method: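 Cells of the genetically defined mec2-1 yeast strain are incubated with test compound. Inhibition of growth is calculated against vehicle-treated controls.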

[3] = NCI Yeast Anticancer Drug Screen. Data for the sgs1 mgt1 strain (AID 161);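 also: 0% = growth of cultures given vehicle only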; conditions: S. cerevisiae sgs1 mgt1 strain, stronger effect = higher value; at 50.0 µM unless noted
Summary of the method: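 Mutant yeast exposed to compound; growth scored against vehicle-only wells.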

[4] = NCI Yeast Anticancer Drug Screen. Data for the cln2 rad14 strain (AID 165);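 also: 0% = growth equal to vehicle treated cultures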; conditions: S. cerevisiae cln2 rad14 strain, stronger effect = higher value; at 50.0 µM unless noted
Summary of the method: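 The screen exposed genetically defined yeast (cln2 rad14) to test compounds and scored growth inhibition relative to vehicle-treated controls.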

[5] = NCI Yeast Anticancer Drug Screen. Data for the bub3 strain (AID 167); conditions: S. cerevisiae bub3 mutant strain, stronger effect = higher value; at 50.0 µM unless noted
Summary of the method: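 Whole-cell yeast assay. The mutant strain was incubated with compounds, and growth inhibition was determined by comparison with vehicle-treated cells.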

[6] = NCI Yeast Anticancer Drug Screen. Data for the mlh1 rad18 strain (AID 175); conditions: S. cerevisiae mlh1 rad18 strain growth inhibition, stronger effect = higher value; at 50.0 µM unless noted
Summary of the method: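 Compound-treated yeast growth, normalised to vehicle controls. Strain bears defined DNA repair mutations.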

Measured: growth inhibition

O=C1c2ccccc2C(=O)N1/N=[N+](\[O-])c1ccccc1
inactive: [1] 3.55% | [2] 0.3% | [3] 17.2% | [4] 7.3% | [5] 25.3% | [6] 40.8%

O=[N+]([O-])c1cccc(Nc2nc(Cl)nc(Cl)n2)c1
inactive: [1] -0.65% | [2] 21% | [3] 5.25% | [4] -8.25% | [5] -18.8% | [6] -14.5%

O=C1NCC2(CCN(CCCC3(c4ccc(F)cc4)OCCO3)CC2)N1c1ccccc1
inactive: [1] -14.1% | [2] -0.05% | [3] -1.55% | [4] 1.4% | [5] 6.4% | [6] 1.55%

CCOC(=O)c1nc(N)nc(N)c1-c1ccc(Cl)cc1
inactive: [1] 3.6% | [2] 10.7% | [3] -3.4% | [4] -4.9% | [5] 15.6% | [6] -1.2%

CCN(CC)N=Nc1ccc(C(=O)O)cc1
inactive: [1] 9.55% | [2] 1.7% | [3] -10.1% | [4] -8.8% | [5] 5.85% | [6] -2%

CCOc1cc2c(cc1C(C)c1ccc(O)cc1)OCO2 (configuration not stated)
active: [1] 99.5% | [2] 99.7% | [3] 99.7% | [4] 99.7% | [5] 99.5% | [6] 99.5%

CCCCC(CCCC)C(=O)O
inactive: [1] -22.3% | [2] -9.65% | [3] -9.85% | [4] 50% | [5] 10.9% | [6] -9.3%

O=C(NCc1ccccc1)C(=O)NCc1ccccc1
inactive: [1] 4.35% | [2] -1.85% | [3] -7.25% | [4] 3.5% | [5] -6.9% | [6] 5%

O=C(c1ccccc1)c1ccc(O)cc1
inactive: [1] 3.5% | [2] 3.05% | [3] 21.4% | [4] 13.9% | [5] -1.75% | [6] 24.9%

O=C1CC(c2ccccc2)n2c(nc3ccccc32)N1 (configuration not stated)
inactive: [1] 5% | [2] 1.85% | [3] -18.1% | [4] -14.1% | [5] -15.4% | [6] -64.2%

CCN(Cc1ccccc1)c1nnnn1-c1ccccc1
inactive: [1] -2.5% | [2] -5.25% | [3] 8% | [4] 6.75% | [5] 12.1% | [6] -10.6%

CCCCOC(=O)c1cccc(C)c1
inactive: [1] -3% | [2] 4.4% | [3] -4.35% | [4] -38.1% | [5] 2.6% | [6] -0.9%

O=C(CCCC(=O)N/N=C/c1ccccc1O)N/N=C\c1ccccc1O
inactive: [1] 4.55% | [2] -6.65% | [3] -20.4% | [4] 3.35% | [5] -3.5% | [6] -12.9%

Cc1cc(Cl)ccc1N=C1NC(=O)C(CC(=O)Nc2ccc([N+](=O)[O-])cc2[N+](=O)[O-])S1 (configuration not stated)
inactive: [1] 25.1% | [2] -4% | [3] 12.1% | [4] -58.9% | [5] 13% | [6] 33.1%

COC(=O)C(=O)C(C(=O)C(=O)Nc1cccc(C(C)=O)c1)c1nc2ccccc2[nH]c1=O (configuration not stated)
inactive: [1] 2.7% | [2] -9.45% | [3] 2.15% | [4] 14.2% | [5] -18.9% | [6] 3.5%

CN(C)c1ccc(/C=N/Nc2nc3ccccc3c(=O)n2-c2ccccc2)cc1
inactive: [1] -3.05% | [2] -16.1% | [3] 6.55% | [4] 17.9% | [5] 26.1% | [6] -3.7%

CCCCCCc1cc2cc(-c3csc(CC#N)n3)c(=O)oc2cc1O
inactive: [1] 13.1% | [2] 14.1% | [3] -29.2% | [4] -6.6% | [5] -32.8% | [6] -32%

c1ccc(CNCCNCc2ccccc2)cc1
inactive: [1] 0.3% and 58.3% | [2] 4.75% and -16.4% | [3] 14.4% and 50.9% | [4] -56.7% and -11.3% | [5] -11.7% and 0.05% | [6] -5.35% and 46%

COc1ccc(OC)c(NC(=O)C(=O)C(C(C)=O)c2nc3ccc(Cl)cc3[nH]c2=O)c1 (configuration not stated)
inactive: [1] -12.8% | [2] 7.75% | [3] -15.5% | [4] 12% | [5] 2.5% | [6] -7.35%

c1ccc(-c2cnoc2-c2ccccc2)cc1
inactive: [1] 14% | [2] 17.6% | [3] 7.15% | [4] -19.8% | [5] -18.7% | [6] 8.3%

O=C(NC12CC3CC(CC(C3)C1)C2)C(=O)c1c[nH]c2ccc(Cl)cc12
inactive: [1] -9.15% | [2] -10.6% | [3] -4.1% | [4] 21.8% | [5] 8.5% | [6] -9.15%

Oc1cccc2c1CCCC2
inactive: [1] -1.25% | [2] -12.2% | [3] -37% | [4] -16.4% | [5] -1.85% | [6] -3.9%

CCOC(=O)c1ccc(N=C2S/C(=C\C(=S)Nc3ccccc3)N(c3ccccc3)C2=Nc2ccc(C(=O)OCC)cc2)cc1
inactive: [1] 14.3% | [2] 4.85% | [3] 12.4% | [4] 13.6% | [5] 19.2% | [6] 12.4%

Cc1cc(OCC(=O)O)cc(C)c1C
inactive: [1] 1% | [2] -8.5% | [3] -15.1% | [4] -18.6% | [5] -4.55% | [6] -1.45%

CSc1nc(N)cc(=O)n1C
inactive: [1] -16.1% | [2] -11.2% | [3] -23.9% | [4] -53.1% | [5] -9.05% | [6] 14.2%

Cc1cc(O)c(C)cc1O
inactive: [1] 16.1% | [2] 5.5% | [3] -2.85% | [4] 6.5% | [5] -7.95% | [6] 21.6%

CC/C(CC(=O)CCC(=O)Nc1ccc(C)c(C)c1)=N\NC(=O)c1cc2ccccc2cc1O
inactive: [1] 45.2% | [2] 22.9% | [3] -13.4% | [4] -5.2% | [5] 44.6% | [6] 34.4%

COCCOC(=O)OCCOC
inactive: [1] -1.5% | [2] 3.65% | [3] 4.75% | [4] -31.7% | [5] -12.8% | [6] 11.7%

CC(C)(C)C(=O)NC(OC(NC(=O)C(C)(C)C)C(=O)C(C)(C)C)C(=O)C(C)(C)C (configuration not stated)
inactive: [1] 4.05% | [2] 6.25% | [3] -21.4% | [4] -0.6% | [5] -0.1% | [6] 21%

COc1ccc(OC)c2[nH]c(=O)c(C)nc12
inactive: [1] 7.15% | [2] 1.85% | [3] 5.75% | [4] -4.85% | [5] 4.35% | [6] -4.3%

COC1OC2COc3ccccc3OC2C2C1N2C(N)=O (configuration not stated)
inactive: [1] 7.4% | [2] 0.7% | [3] 4.5% | [4] -6.65% | [5] -2.85% | [6] 3.8%

COc1ccc(C2=C(N)c3ncccc3C2=O)cc1
inactive: [1] 5.55% | [2] -5.05% | [3] 7.4% | [4] 4.65% | [5] 19.9% | [6] -70.3%

CN1CCN(C(=S)N(C)C(=O)c2ccco2)CC1
inactive: [1] -37.8% | [2] -36.9% | [3] -48.9% | [4] -8.85% | [5] -44.4% | [6] -40.1%

CCCCCCCCCc1cc(=O)c2c(O)cccc2o1
inactive: [1] -25.8% | [2] -30.6% | [3] -11% | [4] -20.1% | [5] 18.6% | [6] -22.4%

CCOC(=O)N(C)C1(c2ccccc2)CCN(CCCC(=O)c2ccc(F)cc2)CC1
inactive: [1] 23% | [2] -34.9% | [3] 7.55% | [4] -26.6% | [5] -7% | [6] -17.2%

CCOC(=O)CNC(=O)C(CCC(=O)N(C)O)NC(=O)CCC(N)C(=O)O (configuration not stated)
inactive: [1] -20.1% | [2] -5.5% | [3] -0.8% | [4] -0.05% | [5] 4.25% | [6] -35.5%

Cc1cc2c(C(C)C)c(O)c(O)c(C=NC(C)c3ccccc3)c2c(O)c1-c1c(C)cc2c(C(C)C)c(O)c(O)c(C=NC(C)c3ccccc3)c2c1O (configuration not stated)
inactive: [1] 18.2% | [2] 7.35% | [3] 15.3% | [4] 11.9% | [5] 30.9% | [6] 7.95%
